Test in all cases: DAPPL (digital affinity profiling via proximity ligation, sequencing); 10 mM Tris-HCl pH 7.5, 50 mM NaCl, 1 mM DTT, 4% glycerol, room temperature, 30 min; GST-TFs on glutathione beads, 16-mer random dsDNA library, 0.1% formaldehyde crosslink after washing; high values mean tight binding
What all share (settings): protein: recombinant; tags: N-terminal GST; dsDNA, one strand shown

One test addresses T1, FLI1 (Homo sapiens, UniProt Q01543 1-452).
T1 sequence: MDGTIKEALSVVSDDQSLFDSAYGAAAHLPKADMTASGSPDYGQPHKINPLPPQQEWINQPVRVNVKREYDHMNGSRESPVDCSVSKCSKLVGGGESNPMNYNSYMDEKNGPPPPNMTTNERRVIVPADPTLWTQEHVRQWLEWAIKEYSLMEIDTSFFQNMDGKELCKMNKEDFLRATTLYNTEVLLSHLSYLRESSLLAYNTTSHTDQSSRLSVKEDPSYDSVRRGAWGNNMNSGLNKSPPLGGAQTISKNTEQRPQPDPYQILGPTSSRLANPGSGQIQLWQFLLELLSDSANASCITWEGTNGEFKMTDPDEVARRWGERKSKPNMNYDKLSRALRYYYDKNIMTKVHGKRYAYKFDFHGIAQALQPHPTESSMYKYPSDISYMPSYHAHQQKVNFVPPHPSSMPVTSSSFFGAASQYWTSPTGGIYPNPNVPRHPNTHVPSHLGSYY
In a few lines:
(§1)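 Human transcription factors fused to GST were expressed in yeast, captured on glutathione beads, given DNA barcodes and pooled with a GST-only negative control. Pools were incubated with 200 nmole of a 16-mer random double-stranded DNA library in Tris/NaCl/DTT/glycerol buffer at room temperature for 30 min. They were then washed, crosslinked with 0.1% formaldehyde, proximity-ligated (BsaI/T4 ligase, 1 h, 37 °C), PCR-amplified and sequenced on an Illumina NextSeq500. Binding signal is each 6-mer's read frequency for a factor divided by its frequency for the GST control.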

The next test has as its target T2, ELK1 (Homo sapiens, UniProt P19419 1-428).
T2 sequence: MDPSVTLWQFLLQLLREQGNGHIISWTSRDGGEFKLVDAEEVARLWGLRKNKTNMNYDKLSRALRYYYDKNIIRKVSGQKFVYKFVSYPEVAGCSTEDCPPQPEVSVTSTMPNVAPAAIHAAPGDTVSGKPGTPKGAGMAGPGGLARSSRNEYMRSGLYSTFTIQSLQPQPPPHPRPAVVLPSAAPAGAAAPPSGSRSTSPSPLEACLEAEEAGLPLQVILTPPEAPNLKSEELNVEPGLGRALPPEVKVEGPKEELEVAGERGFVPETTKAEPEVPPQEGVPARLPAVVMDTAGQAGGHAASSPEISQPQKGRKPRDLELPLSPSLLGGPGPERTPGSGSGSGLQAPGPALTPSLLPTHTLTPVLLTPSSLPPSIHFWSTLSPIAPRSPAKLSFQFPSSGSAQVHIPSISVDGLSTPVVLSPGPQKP
A digest of the protocol:
as §1

The target of another test is T3, GABPA (Homo sapiens, UniProt Q06546 1-454).
T3 sequence: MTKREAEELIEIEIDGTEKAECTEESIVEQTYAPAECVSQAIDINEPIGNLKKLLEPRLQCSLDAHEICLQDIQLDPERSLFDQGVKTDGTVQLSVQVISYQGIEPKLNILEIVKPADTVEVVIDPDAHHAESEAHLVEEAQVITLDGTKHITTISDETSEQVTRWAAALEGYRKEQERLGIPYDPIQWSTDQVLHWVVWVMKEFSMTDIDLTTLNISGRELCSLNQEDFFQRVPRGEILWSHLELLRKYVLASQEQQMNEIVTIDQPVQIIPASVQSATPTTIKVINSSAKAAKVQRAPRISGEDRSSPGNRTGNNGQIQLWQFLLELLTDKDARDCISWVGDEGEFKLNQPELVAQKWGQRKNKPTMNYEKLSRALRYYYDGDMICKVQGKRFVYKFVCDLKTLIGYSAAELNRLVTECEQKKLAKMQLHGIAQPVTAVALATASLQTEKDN
A digest of the protocol:
as §1

The next test has as its target T4, ERG (Homo sapiens, UniProt P11308 1-479).
T4 sequence: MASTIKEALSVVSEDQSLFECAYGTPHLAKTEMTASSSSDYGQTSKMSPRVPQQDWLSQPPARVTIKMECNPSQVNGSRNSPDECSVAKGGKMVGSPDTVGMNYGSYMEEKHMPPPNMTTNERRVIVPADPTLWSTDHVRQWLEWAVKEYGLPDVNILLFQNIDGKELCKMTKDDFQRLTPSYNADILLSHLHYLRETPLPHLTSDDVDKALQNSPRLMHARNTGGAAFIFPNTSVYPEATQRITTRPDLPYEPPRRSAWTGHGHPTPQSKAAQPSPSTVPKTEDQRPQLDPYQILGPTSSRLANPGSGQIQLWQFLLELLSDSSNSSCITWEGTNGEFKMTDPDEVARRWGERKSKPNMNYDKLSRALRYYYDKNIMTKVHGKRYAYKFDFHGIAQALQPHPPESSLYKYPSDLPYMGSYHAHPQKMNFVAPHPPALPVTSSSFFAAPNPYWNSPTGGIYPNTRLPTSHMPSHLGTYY
A digest of the protocol:
as §1

The target of a further test is ELF1 (Homo sapiens, UniProt P32519 1-619). A digest of the protocol: as §1
The next test has as its target T5, EHF (Homo sapiens, UniProt Q9NZC4 1-300).
T5 sequence: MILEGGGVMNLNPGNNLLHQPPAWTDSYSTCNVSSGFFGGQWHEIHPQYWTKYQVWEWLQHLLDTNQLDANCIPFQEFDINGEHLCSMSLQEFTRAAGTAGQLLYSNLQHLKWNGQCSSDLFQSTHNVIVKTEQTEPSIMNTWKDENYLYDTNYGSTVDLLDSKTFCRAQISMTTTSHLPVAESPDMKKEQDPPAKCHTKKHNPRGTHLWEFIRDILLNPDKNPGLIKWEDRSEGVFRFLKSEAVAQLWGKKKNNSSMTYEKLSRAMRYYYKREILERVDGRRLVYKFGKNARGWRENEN
A digest of the protocol:
as §1

The target in a further test is SPI1 (Homo sapiens, UniProt P17947 1-270). A digest of the protocol:
as §1

The target of a further test is SPIB (Homo sapiens, UniProt Q01892 1-262). A digest of the protocol: as §1
The target of a further test is T6, ELK3 (Homo sapiens, UniProt P41970 1-407).
T6 sequence: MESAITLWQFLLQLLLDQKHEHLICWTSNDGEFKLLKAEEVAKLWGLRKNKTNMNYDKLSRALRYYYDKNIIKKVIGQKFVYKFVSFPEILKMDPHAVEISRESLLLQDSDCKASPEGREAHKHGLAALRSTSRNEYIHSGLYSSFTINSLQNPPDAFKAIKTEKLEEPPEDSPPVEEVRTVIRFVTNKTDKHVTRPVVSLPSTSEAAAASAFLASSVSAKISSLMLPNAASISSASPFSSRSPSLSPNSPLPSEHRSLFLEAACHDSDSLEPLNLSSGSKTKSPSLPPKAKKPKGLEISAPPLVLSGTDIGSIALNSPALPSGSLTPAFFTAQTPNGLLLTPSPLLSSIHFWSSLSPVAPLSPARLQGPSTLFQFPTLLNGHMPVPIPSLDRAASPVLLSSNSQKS
A digest of the protocol: as §1

Chain of ELF1 (P32519 whole entry): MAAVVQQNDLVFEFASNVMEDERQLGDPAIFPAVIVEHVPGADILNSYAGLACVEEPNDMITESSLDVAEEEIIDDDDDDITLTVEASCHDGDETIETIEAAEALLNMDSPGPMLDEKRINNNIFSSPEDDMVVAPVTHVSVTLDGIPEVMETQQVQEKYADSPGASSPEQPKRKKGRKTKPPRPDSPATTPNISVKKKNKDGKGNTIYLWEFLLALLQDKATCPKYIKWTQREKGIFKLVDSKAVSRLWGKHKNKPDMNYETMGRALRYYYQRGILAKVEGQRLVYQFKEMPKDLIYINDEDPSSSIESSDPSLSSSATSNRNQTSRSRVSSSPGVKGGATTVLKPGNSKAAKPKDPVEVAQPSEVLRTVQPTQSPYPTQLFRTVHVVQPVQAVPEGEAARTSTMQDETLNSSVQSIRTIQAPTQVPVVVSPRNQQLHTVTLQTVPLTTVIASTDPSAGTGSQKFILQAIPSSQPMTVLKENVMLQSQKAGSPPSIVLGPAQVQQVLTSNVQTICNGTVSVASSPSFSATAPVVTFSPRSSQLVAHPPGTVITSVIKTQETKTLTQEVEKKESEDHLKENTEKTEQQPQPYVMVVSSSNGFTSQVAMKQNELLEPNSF
Chain of SPIB (Q01892 whole entry): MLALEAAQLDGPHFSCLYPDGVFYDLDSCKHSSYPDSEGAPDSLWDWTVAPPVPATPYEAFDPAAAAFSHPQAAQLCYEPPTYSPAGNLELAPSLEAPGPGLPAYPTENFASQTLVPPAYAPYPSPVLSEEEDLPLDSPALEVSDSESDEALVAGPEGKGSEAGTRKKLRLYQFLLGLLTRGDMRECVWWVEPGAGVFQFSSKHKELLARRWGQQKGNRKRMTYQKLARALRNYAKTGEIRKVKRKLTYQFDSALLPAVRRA

Regarding AATAAG, the binding signal with FLI1 is 1.22 fold enrichment (6-mer frequency, TF over GST control); in the test with ELK1 it was 1.21 fold enrichment (6-mer frequency, TF over GST control); with GABPA it was 1.31 fold enrichment (6-mer frequency, TF over GST control); in the test with ERG, 1.37 fold enrichment (6-mer frequency, TF over GST control); in the test with ELF1 it was 1.24 fold enrichment (6-mer frequency, TF over GST control); with EHF, 1.22 fold enrichment (6-mer frequency, TF over GST control). Also, the binding signal was 1.27 fold enrichment (6-mer frequency, TF over GST control) in the test with SPI1; 1.3 fold enrichment (6-mer frequency, TF over GST control) in the test with SPIB; 1.23 fold enrichment (6-mer frequency, TF over GST control) in the test with ELK3.
For CCTGTT, the binding signal with FLI1 is 1.79 fold enrichment (6-mer frequency, TF over GST control); with ELK1, 1.63 fold enrichment (6-mer frequency, TF over GST control); in the test with GABPA it was 1.73 fold enrichment (6-mer frequency, TF over GST control); with ERG it was 1.72 fold enrichment (6-mer frequency, TF over GST control); in the test with ELF1 it was 1.75 fold enrichment (6-mer frequency, TF over GST control); in the test with EHF, 1.76 fold enrichment (6-mer frequency, TF over GST control). Besides, the binding signal is 2 fold enrichment (6-mer frequency, TF over GST control) in the test with SPI1; 1.75 fold enrichment (6-mer frequency, TF over GST control) in the test with SPIB; 1.94 fold enrichment (6-mer frequency, TF over GST control) in the test with ELK3.
CCGCTT: the binding signal in the test with FLI1 was 1.89 fold enrichment (6-mer frequency, TF over GST control); with ELK1 it was 1.89 fold enrichment (6-mer frequency, TF over GST control); in the test with GABPA, 1.84 fold enrichment (6-mer frequency, TF over GST control); with ERG, 1.85 fold enrichment (6-mer frequency, TF over GST control); in the test with ELF1 it was 1.92 fold enrichment (6-mer frequency, TF over GST control); with EHF it was 1.93 fold enrichment (6-mer frequency, TF over GST control). The binding signal in the test with SPI1 was 2.69 fold enrichment (6-mer frequency, TF over GST control); in the test with SPIB, 1.93 fold enrichment (6-mer frequency, TF over GST control); with ELK3, 2.06 fold enrichment (6-mer frequency, TF over GST control).
On to ACAATT, for which the binding signal in the test with FLI1 is 1.33 fold enrichment (6-mer frequency, TF over GST control); with ELK1, 1.27 fold enrichment (6-mer frequency, TF over GST control); with GABPA, 1.15 fold enrichment (6-mer frequency, TF over GST control); with ERG, 1.32 fold enrichment (6-mer frequency, TF over GST control); in the test with ELF1, 1.32 fold enrichment (6-mer frequency, TF over GST control); with EHF it was 1.23 fold enrichment (6-mer frequency, TF over GST control). Further, the binding signal with SPI1 was 1.23 fold enrichment (6-mer frequency, TF over GST control); with SPIB it was 1.2 fold enrichment (6-mer frequency, TF over GST control); with ELK3 it was 1.25 fold enrichment (6-mer frequency, TF over GST control).
Take AAACTA: the binding signal is 1.17 fold enrichment (6-mer frequency, TF over GST control) with FLI1; 1.23 fold enrichment (6-mer frequency, TF over GST control) in the test with ELK1; 1.23 fold enrichment (6-mer frequency, TF over GST control) with GABPA; 1.23 fold enrichment (6-mer frequency, TF over GST control) with ERG; 1.27 fold enrichment (6-mer frequency, TF over GST control) with ELF1; 1.32 fold enrichment (6-mer frequency, TF over GST control) with EHF. Besides, the binding signal with SPI1 was 1.22 fold enrichment (6-mer frequency, TF over GST control); with SPIB, 1.22 fold enrichment (6-mer frequency, TF over GST control); in the test with ELK3 it was 1.34 fold enrichment (6-mer frequency, TF over GST control).
Turning to CTTCGG, the binding signal with FLI1 is 1.48 fold enrichment (6-mer frequency, TF over GST control); with ELK1, 1.46 fold enrichment (6-mer frequency, TF over GST control); in the test with GABPA, 1.58 fold enrichment (6-mer frequency, TF over GST control); with ERG it was 1.35 fold enrichment (6-mer frequency, TF over GST control); with ELF1, 1.39 fold enrichment (6-mer frequency, TF over GST control); with EHF it was 1.24 fold enrichment (6-mer frequency, TF over GST control). The binding signal with SPI1 is 1.37 fold enrichment (6-mer frequency, TF over GST control); in the test with SPIB, 1.46 fold enrichment (6-mer frequency, TF over GST control); with ELK3, 1.38 fold enrichment (6-mer frequency, TF over GST control).
Turning to TCGATC, the binding signal was 1.31 fold enrichment (6-mer frequency, TF over GST control) in the test with FLI1; 1.08 fold enrichment (6-mer frequency, TF over GST control) with ELK1; 1.14 fold enrichment (6-mer frequency, TF over GST control) with GABPA; 1.18 fold enrichment (6-mer frequency, TF over GST control) with ERG; 1.27 fold enrichment (6-mer frequency, TF over GST control) in the test with ELF1; 1.16 fold enrichment (6-mer frequency, TF over GST control) in the test with EHF. Besides, the binding signal with SPI1 was 1.11 fold enrichment (6-mer frequency, TF over GST control); with SPIB, 1.25 fold enrichment (6-mer frequency, TF over GST control); with ELK3 it was 1.27 fold enrichment (6-mer frequency, TF over GST control).

These data come from article PMC7862700, “An all-to-all approach to the identification of sequence-specific readers for epigenetic DNA modifications on cytosine”.
